The values that follow come from publication PMC4336329 (PLoS ONE, 2015).

About 14,000 (4.5%) of roughly 310,000 compounds showed an effect of 50% or more. The effect is printed as a negative number. This is one part of a sample in which strong results are shown more often than they occur.
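Also: peak tail current of the secondary pulse compared with the same well before compound.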

Sequence of human ether-à-go-go-related gene (hERG) potassium channel (Q12809 whole entry, looked up): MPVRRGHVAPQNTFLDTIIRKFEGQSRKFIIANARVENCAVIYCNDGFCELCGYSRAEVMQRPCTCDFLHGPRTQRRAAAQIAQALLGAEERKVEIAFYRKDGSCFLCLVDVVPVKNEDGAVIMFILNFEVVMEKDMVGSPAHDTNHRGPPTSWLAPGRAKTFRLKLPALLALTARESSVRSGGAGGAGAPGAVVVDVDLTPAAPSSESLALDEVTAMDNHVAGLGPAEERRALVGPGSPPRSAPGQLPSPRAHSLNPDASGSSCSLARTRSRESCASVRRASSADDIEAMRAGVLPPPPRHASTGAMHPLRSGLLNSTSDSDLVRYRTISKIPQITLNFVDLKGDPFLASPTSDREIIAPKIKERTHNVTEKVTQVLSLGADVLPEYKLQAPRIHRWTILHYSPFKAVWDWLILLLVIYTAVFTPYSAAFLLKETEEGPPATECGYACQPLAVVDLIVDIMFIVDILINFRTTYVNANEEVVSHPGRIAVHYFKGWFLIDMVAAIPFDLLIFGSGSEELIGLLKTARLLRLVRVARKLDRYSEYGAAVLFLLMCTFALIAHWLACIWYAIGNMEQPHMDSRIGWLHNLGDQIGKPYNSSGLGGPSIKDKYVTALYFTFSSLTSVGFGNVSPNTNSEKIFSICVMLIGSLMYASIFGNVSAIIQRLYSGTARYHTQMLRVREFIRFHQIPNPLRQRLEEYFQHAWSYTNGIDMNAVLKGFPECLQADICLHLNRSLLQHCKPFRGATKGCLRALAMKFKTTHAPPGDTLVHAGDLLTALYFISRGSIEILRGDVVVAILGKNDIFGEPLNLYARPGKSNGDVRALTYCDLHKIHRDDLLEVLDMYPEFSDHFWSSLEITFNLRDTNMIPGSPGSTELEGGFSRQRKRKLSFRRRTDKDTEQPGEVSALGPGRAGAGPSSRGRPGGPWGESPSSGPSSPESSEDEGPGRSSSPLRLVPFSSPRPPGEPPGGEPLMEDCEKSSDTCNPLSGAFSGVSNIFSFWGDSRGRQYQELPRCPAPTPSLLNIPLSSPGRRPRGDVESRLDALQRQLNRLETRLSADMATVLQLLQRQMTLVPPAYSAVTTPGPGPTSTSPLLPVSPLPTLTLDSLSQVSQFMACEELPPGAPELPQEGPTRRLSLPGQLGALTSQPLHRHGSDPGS

The assay addresses human ether-à-go-go-related gene (hERG) potassium channel (human, UniProt Q12809). The assay is described as follows: primary screen, population patch clamp on CHO cells stably expressing hERG; higher = less effect of the substance.
On to `C/C(=N/NC(=O)c1ccc(Br)o1)c1ccncc1`, for which the “hERG current change (%, negative = inhibition) at 10uM” value was determined as 7.82%. The figure for `CCCCN(CC)CCNC(=O)Cn1cnc2sc(C)c(S(=O)(=O)N3CCC(C)CC3)c2c1=O` is -19.1%; for `Cc1ccc(C)c(S(=O)(=O)N2CCCCC2CCNC(=O)C(=O)NCc2ccccn2)c1` (stereo not shown) it is -19.8%. The figure for `O=C1NN(c2cccc(Br)c2)C(=O)/C1=C/c1ccc(-c2cc([N+](=O)[O-])ccc2O)o1` is -9.65%; for `COC(=O)C1=C(c2cccc(C#N)c2)C[C@@H]2CC[C@H]1N2C(=O)N1CCOCC1` it is 6.41%.

With `CN(C)C(=C(C#N)C#N)N1CCN(c2ccc(Cl)c(Cl)c2)CC1`, the “hERG current change (%, negative = inhibition) at 10uM” value was -63.2%. Consider `COc1cccc(NC(=O)CN2CCN(c3ccccc3F)CC2)c1`, for which the “hERG current change (%, negative = inhibition) at 10uM” value is recorded as -9.18%. The figure for `O=C(CCN1C(=O)C2C3CCC(C3)C2C1=O)OCC(=O)c1ccc(Br)cc1` (stereo not shown) is -30.2%; for `Cl.OC(c1cccc(Cl)c1)(c1cccc(Cl)c1)C1CN2CCC1CC2` (stereo not shown) it is -81.8%. The figure for `COc1ccc(CCNC(=O)c2c(C)nc3ccccn23)cc1OC` is -64.3%; for `CCOC(=O)Cc1csc(NC(=O)NC2(C(F)(F)F)Oc3ccccc3O2)n1` it is 5.19%. The figure for `O=C1CC(N2CCC(n3c(=O)[nH]c4ccccc43)CC2)C(=O)N1Cc1ccccc1` (stereo not shown) is -21.4%.

On to `Cc1cc(C)cc(NC(=O)CSc2nc3c(c(=O)n2C)SC(C)C3)c1` (stereo not shown), for which the “hERG current change (%, negative = inhibition) at 10uM” value was determined as 3.64%. For `COc1ccc(CN2CCN(CC3CC3)CC2CCO)c(C)c1C` (stereo not shown), the “hERG current change (%, negative = inhibition) at 10uM” value was found to be -0.714%. As for `COc1ccc(S(=O)(=O)N2CCCCCC2)cc1C(=O)NCCc1ccccc1`, the “hERG current change (%, negative = inhibition) at 10uM” value is on record as -65.5%.

For `Cc1csc(NC(=O)CSc2nnc(-c3cccs3)n2C)n1`, the “hERG current change (%, negative = inhibition) at 10uM” value was -60.5%. The figure for `COc1ccc(-c2cc(C(F)(F)F)c(C#N)c(SCC(=O)Nc3nc(C)co3)n2)cc1` is 1.46%. The figure for `O=C(CC1C(=O)NCCN1Cc1ccc(-c2ccccc2)cc1)NCCOc1cccnc1` (stereo not shown) is -25.9%; for `O=C(/C=C/c1cccc(Cl)c1)Nc1ccncc1` it is -17.1%; for `COc1cc(NC(=S)N2CCN(S(=O)(=O)c3ccc(C)cc3)CC2)cc(OC)c1` it is -4.7%.

For the compound `CCn1cc(C(=O)N2CCN(c3ccc(OC)cc3)CC2)c2cc(OC)c(OC)cc2c1=O`, the “hERG current change (%, negative = inhibition) at 10uM” value was -33.8%. On to `Cn1c(=O)c2c(nc(CN3CCN(C(=O)c4ccco4)CC3)n2Cc2ccccc2)n(C)c1=O`, for which the “hERG current change (%, negative = inhibition) at 10uM” value is given as -40.7%. The figure for `Cc1cc(C)nc(/N=C(\N)N(Cc2ccccc2)Cc2ccccc2)n1` is -70.6%. The figure for `CC(=O)NC1(C(F)(F)F)N=C2SCCN2C1=O` (stereo not shown) is 7.4%.

In the case of `Cl.O=C(CNC1=NCCC1)c1ccc(Cl)cc1`, the “hERG current change (%, negative = inhibition) at 10uM” value came to -12.2%.

`CC(=O)Nc1ccc(S(=O)(=O)NCCSCc2ccccc2Cl)cc1`: the “hERG current change (%, negative = inhibition) at 10uM” value was found to be 2.92%.

As for `COc1ccc(C2=NN(C(=O)CN3CCCC3)C(c3ccc(OC)cc3)C2)cc1` (stereo not shown), the “hERG current change (%, negative = inhibition) at 10uM” value was -40.7%.

In the case of `COc1cccc(NC(=O)CSc2nnnn2C(C)C)c1`, the “hERG current change (%, negative = inhibition) at 10uM” value is recorded as 2.64%. The figure for `CCN1C(=O)/C(=C/c2ccc(OC)c(OC)c2)N=C1SCC(=O)NCc1ccco1` is -15.1%; for `Cc1ccc(S(=O)(=O)Nc2cccc(C(=O)NCCN3CCOCC3)c2)cc1F` it is -1.9%; for `O=C1CC(N2CCN(CCc3ccccn3)CC2)C(=O)N1c1ccc(Cl)cc1` (stereo not shown) it is -67.4%. On to `COC(=O)CP(=O)(c1ccccc1)c1ccccc1`, for which the “hERG current change (%, negative = inhibition) at 10uM” value is recorded as 15.2%. Turning to `COc1cc(C(C)=O)ccc1OCC(O)CN1CCN(c2cc(C)cc(C)c2)CC1` (stereo not shown), the “hERG current change (%, negative = inhibition) at 10uM” value is on record as -56.2%. The figure for `O=C(CN1CCN(Cc2ccc(Cl)cc2)C1=O)NCCCN1CCOCC1` is -2.85%; for `O=C(CSCC(=O)N1CCOCC1)Nc1nc(-c2ccccc2)cs1` it is -14.8%; for `Cn1ncc(C(=O)Nc2ccc(Cl)cc2)c1C(F)(F)F` it is -12%. The figure for `Cc1ccc2sc(N(CCN(C)C)C(=O)c3ccc(S(=O)(=O)N4CC(C)OC(C)C4)cc3)nc2c1C.Cl` (stereo not shown) is 1.87%. In the case of `CCC1CCCCN1C(=O)CSc1nnc(-c2ccco2)o1` (stereo not shown), the “hERG current change (%, negative = inhibition) at 10uM” value came to 4.11%. The figure for `COc1cc(C(=O)NC(C)c2cnn(-c3ccccc3C)c2C)cc(OC)c1OC` (stereo not shown) is -51%; for `Cc1ccc(NC(=O)Nc2c(C)n(C)n(-c3ccccc3)c2=O)cc1C` it is 13.1%.
